Bioassay records as filed in PubChem.
m5-HT2A agonist: agonists of mouse serotonin 5-HT2A receptor (HTR2A); hit rate 0.66% among 360,000; AID 624169; CHO-K1 mHTR2A beta-arrestin complementation, luminescence; percent of 30 µM serotonin response; P35363; activation, % at 7.6 µM;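 active = activation above a run cutoff, the mean activation of all tested compounds plus 3 SD, cut at about 14% in these data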;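 also: 0% = plate median of compound wells and 100% = 30 µM serotonin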
Target sequence (P35363 whole entry, looked up): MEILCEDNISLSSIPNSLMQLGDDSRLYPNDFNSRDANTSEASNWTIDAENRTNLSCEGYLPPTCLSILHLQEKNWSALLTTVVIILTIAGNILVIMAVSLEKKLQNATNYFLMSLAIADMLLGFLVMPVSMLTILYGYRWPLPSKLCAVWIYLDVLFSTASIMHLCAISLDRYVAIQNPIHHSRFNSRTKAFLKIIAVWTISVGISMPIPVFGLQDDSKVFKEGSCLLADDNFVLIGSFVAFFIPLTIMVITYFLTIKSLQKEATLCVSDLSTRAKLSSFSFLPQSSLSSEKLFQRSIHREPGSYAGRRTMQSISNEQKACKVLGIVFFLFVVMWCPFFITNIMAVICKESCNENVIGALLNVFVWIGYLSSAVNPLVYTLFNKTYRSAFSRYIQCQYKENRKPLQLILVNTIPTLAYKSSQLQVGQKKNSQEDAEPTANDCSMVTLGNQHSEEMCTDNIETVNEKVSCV
OPRM1-OPRD1 inv: inverse agonist of human OPRM1-OPRD1 heterodimerization | P35372+P41143 | cell-based MOR-DOR heterodimer luminescence, inverse agonism | inhibition, % at 9.3 µM | hit rate 0.21% among 340,000; in the data active = inhibition above about 22%, passing the limit was not always enough;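 also: 0% = cells with DMSO and 100% = wells without cells with DMSO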
HTR5A inv ag: counter-screen for OPRM1-OPRD1 inverse agonists: human HTR5A inverse agonism; HTR5A cell line, luminescence; AID 504634; P47898; inhibition, % at 9.3 µM; hit rate 0.083% among 340,000; in the data active = inhibition mostly above about 23%, no sharp cut-off; inactive = mostly below about 18%;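 also: 0% = cells with DMSO and 100% = no-cell wells with DMSO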
OPRM1-OPRD1 ag: OPRM1-OPRD1 heterodimerization agonism; P35372+P41143; cells, luminescence; activation, % at 9.3 µM; hit rate 0.3% among 340,000; in the data active = activation above about 18%;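 also: 0% = vehicle-treated cells and 100% = reference agonist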
HTR5A ag: HTR5A agonism, opioid heterodimer counter-screen; AID 504692; HTR5A agonist assay, luminescence, cell-based; activation, % at 9.3 µM; hit rate 0.61% among 340,000; in the data active = activation mostly above about 9.5%, no sharp cut-off; inactive = mostly below about 7.6%;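 also: 0% = cells with vehicle only and 100% = reference agonist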
OPRM1 ag: OPRM1 agonism in mouse HTR2A counterscreen; shares compounds with m5-HT2A agonist; U2OS OPRM1 beta-arrestin PathHunter, luminescence; DMSO 0%, DAMGO 9.3 µM 100%; activation, % at 9.3 µM; hit rate 5.3% among 2,300; AID 624380;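 active = mean activation above the mean of DMSO-only wells plus 3 SD, cut at about 0.5% in these data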
HTR2A ag conf: confirmation of mouse HTR2A serotonin receptor agonists | activation, % at 7.6 µM | hit rate 19% among 2,300 | shares compounds with m5-HT2A agonist | CHO-K1 PathHunter beta-arrestin recruitment, luminescence; DMSO 0%, 30 µM serotonin 100%;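 active = mean activation across triplicates above the hit threshold derived in the original primary screen, cut at about 15% in these data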
* = called active by the depositor; · = not tested or not shown. An excerpt weighted towards active compounds, which were near 1.6% of everything screened.

SMILES | m5-HT2A agonist | OPRM1-OPRD1 inv | HTR5A inv ag | OPRM1-OPRD1 ag | HTR5A ag | OPRM1 ag | HTR2A ag conf
Cn1c(SCC(=O)c2ccccc2)nnc1-c1cccnc1 | -2 | 12 | 20 | -2 | -4 | · | ·
COc1ccc(-n2nnnc2-c2cn(C)nc2C(F)(F)F)cc1 | 6 | 9 | 11 | -2 | -1 | · | ·
COC(Cc1nnc(SC)n1-c1ccc(Cl)cc1)OC | -2 | 11 | 13 | -2 | -4 | · | ·
C/C(=N\NC(=O)CCC(=O)NCc1ccccc1)c1ccc([N+](=O)[O-])cc1 | 2 | 0 | 6 | 0 | -1 | · | ·
CCOc1ccc(-n2c(=S)sc3c(=O)[nH]c(SCC(=O)C(C)(C)C)nc32)cc1 | 17* | 16 | 0 | -3 | 0 | -1 | 0
CCOCCn1c(SCC(=O)OCc2ccccc2)nc2c1c(=O)[nH]c(=O)n2C | 17* | 3 | -3 | 0 | 2 | 0 | 1
COc1ccc(NC(=O)N2CCC(C(=O)c3ccc4c(c3)OCCO4)CC2)cc1 | 17* | 0 | -11 | 0 | 5 | -1 | -4
COc1ccc(CCN2C(=O)c3[nH]nc(-c4ccccc4O)c3C2c2cccc(O)c2)cc1OC (stereo not drawn) | -2 | 10 | -28 | -2 | 10 | · | ·
O=C(COc1ccccc1)Nc1nnc(-c2ccc(F)cc2)o1 | 17* | 17 | -13 | -2 | 0 | -1 | 2
Cc1occc1C(=O)N1CCN(c2ccc(Cl)c(Cl)c2)CC1 | 36* | 2 | -26 | 0 | 0 | 0 | 13
Fc1ccc(CN2CCN(c3ncccn3)CC2)cc1 | 23* | -2 | -10 | 0 | 4 | 1.3* | 142*
CNC(=S)NNC(=O)CCn1nc(C)c(Br)c1C | -6 | 15 | 4 | -3 | 0 | · | ·
CCOc1cccc(C(=O)Nc2ccc(NC(=O)c3cc4ccccc4o3)c(OC)c2)c1 | 1 | -40 | 0 | 8 | 0 | · | ·
CN(C)c1ccc(O)c2c1CC1CC3[C@@H](N(C)C)C(=O)C(C(N)=O)C(=O)[C@]3(O)C(=O)C1C2=O (stereo partly drawn) | 67* | 5 | -23 | -1 | 7 | 0 | 153*
O=C(CN1C2=NCCCN2c2ccccc21)c1ccc([N+](=O)[O-])cc1 | -1 | -8 | 8 | 2 | 4 | · | ·
Cc1cc([N+](=O)[O-])cc2ncccc12 | -2 | 11 | 19 | -2 | 0 | · | ·
Cc1ccc(S(=O)(=O)NC(CC(=O)N2CCOCC2)c2ccco2)cc1 (stereo not drawn) | 43* | 4 | -7 | -1 | 3 | -1 | 0
CNC(=O)C1CCN(S(=O)(=O)c2c(C)noc2/C=C/c2ccc(OC)cc2)CC1 | 20* | 12 | 9 | -2 | -3 | 0 | -4
COc1cccc(C2C=C(c3ccc(Br)s3)Nc3ncnn32)c1OC (stereo not drawn) | 0 | 18 | 16 | -3 | 2 | · | ·
CCCCN(CCCC)c1ccc(C(=O)c2ccccc2C(=O)O)c(O)c1 | 1 | 6 | -7 | -1 | -1 | · | ·
COc1cc(/C=N/NC(=O)CC(=O)NC2CCCCC2)ccc1O | 16* | 14 | 2 | -3 | -1 | 0.9* | 5
O=C(c1cc(COc2ccc(F)cc2F)on1)N1CCN(C2CCCC2)C(=O)C1 | -1 | 16 | -23 | -3 | 9 | · | ·
O=C(Cn1cncn1)N/N=C/c1ccc(Cl)cc1 | 3 | 8 | -13 | -2 | -2 | · | ·
CCOc1cc(C(=O)OCc2cccc(OC)c2OC)ccc1OCC(=O)N1CCOCC1 | 0 | 12 | 8 | -2 | 11 | · | ·
Cc1noc(C)c1S(=O)(=O)N1CCCC(C(=O)N2CCN(C3CCCCC3)CC2)C1 (stereo not drawn) | 0 | 2 | 3 | 0 | -1 | · | ·
Cc1nnsc1-c1nc2ccccc2n1C(CCc1ccccc1)c1nc2ccccc2[nH]1 (stereo not drawn) | -5 | · | · | · | · | · | ·
CNC[C@H](O)c1cccc(O)c1 | 17* | 3 | -13 | -1 | 4 | 0 | 47*
CCOc1ccccc1NC(=O)CSc1nnc(CNC(=O)c2ccccc2F)o1 | 17* | 22 | 12 | -4 | 1 | -1 | -4
CCCC[C@@H]1C=C(C(=O)O)[C@H](c2ccc3c(c2)OCO3)N1S(=O)(=O)c1ccc(C)cc1 | 16* | 4 | -11 | -1 | 3 | 1.3* | 6
